Laboratory results from PubChem BioAssay (NCATS).
“And” between values parts separate entries of the source, which are not always exact repeats. Equal entries are not always repeated. Results filed as inconclusive are left out. The source made the active and inactive calls. Unless noted, calls follow the shape of the dose curve; as a rule, active = well fitted curve in either direction with a large enough effect (not every such curve was filed as active); inconclusive = small, poorly fitted or top-dose-only effect, or another doubt; inactive = flat fitted curve, though single readings scatter.

What was measured:
[1] = AP1 Signaling Pathway (AID 357); details: ME-180 AP-1-bla reporter, EGF-induced, beta-lactamase ratio, 5 h;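 also: ME-180 reporter cells stimulated with EGF at its EC50 level; % is scaled to controls: 0 for no effect and ±100 for the full control effect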
How it was run: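 First, ME-180 AP-1-bla cells were cultured overnight at 37 °C in low-serum Opti-MEM. Next, titrated compounds with EC50 EGF were incubated 5 hours. Finally, CCF4 was added for 2.5 hours and the 460/530 nm ratio recorded.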

[2] = target: Cytochrome P450 1A2 (Homo sapiens) (UniProt P05177); experiment: p450-cyp1a2 (AID 410; calls by dose curve; also: potency is read from the fitted curve at half-maximal effect;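 as to activity change, negative = inhibition: -100% = full effect of reference inhibitor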); details: recombinant CYP1A2, luciferin-ME demethylation, luminescence; series mostly up to 57 µM
How it was run: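 20nM CYP1A2 with 100uM Luciferin-ME (at Km) in 100mM KPO4; compound preincubated 10 min, NADPH regeneration added, 60 min at room temperature. Luciferin quantified by luminescence after detection reagent; normalized to 57 uM furafylline.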

[3] = NFAT Signaling Pathway (AID 444); details: Jurkat NFAT-bla M1, carbachol, beta-lactamase ratio, 5 h;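 also: carbachol stimulus at about its EC50 of 1 µM final; % is scaled to controls: 0 for no effect and ±100 for the full control effect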
How it was run: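 Read-out: CCF4 FRET ratio (460 nm/530 nm) after 1 h RT dye loading, used for %activity and AC50 from titration series. Cells: Jurkat NFAT-β-lactamase/M1 line, treated with compound plus 1 uM carbachol for 5 h, 37 °C.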

[4] = Stat Signaling Pathway (AID 446); details: ME-180 SIE beta-lactamase reporter, IL-6 stimulated, 5 h; series mostly up to 17.2 µM;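 also: ME-180 cervical cancer cells given 40 pM IL-6 alongside compound; SIE-controlled beta-lactamase reporter measured as 460/530 nm FRET emission ratio; % is scaled to controls: 0 for no effect and ±100 for the full control effect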
How it was run: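 ME-180 SIE-bla cells; overnight plating; cpd + IL-6 40 pM, 5 h, 37 C; LiveBLAzer 2.5 h RT; 460/530 nm emission ratio. Normalized to 300 pM IL-6 and 125 nM JAK inhibitor controls.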

[5] = target: Glucocorticoid receptor (Homo sapiens) (UniProt P04150); experiment: GR-GFP Redistribution (AID 450;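 active = compounds whose dose series gives a full or clear partial fitted curve of increased nuclear translocation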; also: potency is read from the fitted curve at half-maximal effect); details: U2OS GR-GFP nuclear translocation, laser cytometry, 2 h
[6] = target: Glucocorticoid receptor (Homo sapiens) (UniProt P04150); experiment: GR-EFC Redistribution (AID 451; calls by dose curve; also: potency is read from the fitted curve at half-maximal effect); details: CHO-K1 GR-EFC translocation, beta-gal luminescence, 2 h
How it was run: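 Translocation of GR-ED fusion to nuclear EA restores b-gal, read by luminescence after 1 h room-temperature detection. Engineered CHO-K1 biosensor cells, 1,000/well, exposed 2 h at 37 C to titrations up to 46 uM final.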

[7] = Cell Viability - BJ (AID 421; calls by dose curve;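 also: potency is read from the fitted curve at half-maximal effect; cells exposed to compound for 40 hours at 37 °C before readout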); details: BJ fibroblast viability, qHTS
How it was run: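 Luminescent ATP signal (CellTiter-Glo, 20 min at room temperature) served as the read-out of viable BJ cells after 40 hours of compound treatment. Responses were scaled between DMSO and 100 uM tamoxifen, and AC50 values were obtained by Hill modeling.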

[8] = Cell Viability - Jurkat (AID 426;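 active = dose-dependent loss of cell ATP signal giving a full or clear fitted curve, ranked by lower potency value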; also: potency is read from the fitted curve at half-maximal effect); details: qHTS
How it was run: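 Jurkat (Clone E6-1) cells, 5000/well in complete medium, exposed to compounds for 40 hr at 37C; intracellular ATP measured by CellTiter-Glo luminescence after 20 min at room temperature. AC50 from Hill fits.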

[9] = Cell Viability - Hek293 (AID 427;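 active = compounds whose dose-response curve shows a full or clear partial loss of cell viability, called from curve shape rather than a numeric limit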;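 also: potency is read from the fitted curve at half-maximal effect; cells exposed to compound for 40 hours at 37 °C before reading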); details: qHTS
How it was run: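 Luminescent ATP read-out (CellTiter-Glo, 20 min RT) after 40 hr compound exposure at 37 °C in complete medium. Signal normalized to DMSO (basal) and 100 uM tamoxifen (100% inhibition); concentration-response fitted with the standard Hill equation to give AC50.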

[10] = Cell Viability - HepG2 (AID 433; calls by dose curve;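 also: potency is read from the fitted curve at half-maximal effect; potency for ATP loss meaning cytotoxicity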); details: qHTS
How it was run: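 HepG2 cells, 1500 per well, treated 40 hr at 37 °C in complete medium; viability from intracellular ATP by CellTiter-Glo luminescence. Normalized to DMSO and 100 uM tamoxifen; AC50 from Hill fit of qHTS concentration-response.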

[11] = Cell Viability - MRC5 (AID 434; calls by dose curve;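 also: potency is read from the fitted curve at half-maximal effect; potency reflects cytotoxicity seen as loss of intracellular ATP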); details: MRC5 lung fibroblast viability, qHTS
How it was run: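 qHTS cytotoxicity in human lung fibroblast MRC5 cells; 40 hr treatment, 37 °C; cellular ATP by luciferase luminescence; DMSO = 0%, 100 uM tamoxifen = 100% inhibition; Hill-fit AC50.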

[12] = Cell Viability - SK-N-SH (AID 435; calls by dose curve;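 also: potency is read from the fitted curve at half-maximal effect; compound exposure lasted 40 h at 37 °C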); details: SK-N-SH neuroblastoma cell viability qHTS
How it was run: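 SK-N-SH neuroblastoma cells (1500/well) treated 40 h at 37 °C in complete medium; viability read as cellular ATP by CellTiter-Glo luminescence. Normalized to DMSO and 100 uM tamoxifen; AC50 from Hill fits of qHTS concentration-response.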

[13] = Cell Viability - N2a (AID 540; active = well fitted curve in the direction sought with a large enough effect; an effect the other way counts as inactive or inconclusive;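 also: plate controls were DMSO alone for no effect and tamoxifen control for full effect; nearly all actives have a fitted effect of over 45% in size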); details: N2a mouse neuroblastoma cell viability; series mostly up to 92.2 µM
How it was run: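 Mouse neuroblastoma N2a cells, 1500/well, exposed to compounds 40 h at 37 °C in complete medium. Viability measured as cellular ATP by CellTiter-Glo luminescence; AC50 from Hill fits of concentration-response.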

[14] = Cell Viability - NIH 3T3 (AID 541; active = well fitted curve in the direction sought with a large enough effect; an effect the other way counts as inactive or inconclusive;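 also: plate controls were DMSO alone for no effect and tamoxifen positive control for full effect; nearly all actives have a fitted effect of over 25% in size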); details: NIH 3T3 cell viability, qHTS; series mostly up to 92.2 µM
How it was run: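 Mouse NIH 3T3 fibroblasts, 1000 cells/well, rested 5 hr at 37 °C, then exposed to compound for 40 hr at 37 °C in complete medium. Viability read as intracellular ATP by CellTiter-Glo luminescence; AC50 from Hill-equation fits of concentration-response data.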

[15] = Cell Viability - HUV-EC-C (AID 542; active = well fitted curve in the direction sought with a large enough effect; an effect the other way counts as inactive or inconclusive; also: % is scaled to controls: 0 for no effect and ±100 for the full control effect; nearly all actives have a fitted effect of over 35% in size); details: HUV-EC-C endothelial cell viability, qHTS; series mostly up to 92.2 µM
How it was run: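 HUV-EC-C human vascular endothelial cells, 1000/well, exposed to compound for 40 hr at 37 °C in complete medium. Intracellular ATP was read by CellTiter-Glo luminescence. AC50 came from Hill-equation fits of concentration-response data.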

[16] = Cell Viability - H-4-II-E (AID 543; active = well fitted curve in the direction sought with a large enough effect; an effect the other way counts as inactive or inconclusive; also: % is scaled to controls: 0 for no effect and ±100 for the full control effect; nearly all actives have a fitted effect of over 35% in size); details: H-4-II-E rat hepatoma viability; series mostly up to 92.2 µM
How it was run: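 Rat hepatoma H-4-II-E cells, 1500 per well, treated 40 h at 37 °C in complete medium. Cellular ATP read by CellTiter-Glo luminescence; AC50 from Hill fits of concentration-response.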

[17] = Cell Viability - SH-SY5Y (AID 544; active = well fitted curve in the direction sought with a large enough effect; an effect the other way counts as inactive or inconclusive;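 also: 0% = DMSO alone and -100% = 100 µM tamoxifen; nearly all actives have a fitted effect of over 55% in size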); details: SH-SY5Y neuroblastoma cell viability; series mostly up to 92.2 µM
How it was run: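 SH-SY5Y human neuroblastoma cells (1500/well) incubated 5 h, then compound-treated 40 h at 37 °C in complete medium. Viability read as intracellular ATP by CellTiter-Glo luminescence after 20 min; AC50 from Hill-equation fits of qHTS concentration-response.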

[18] = Cell Viability - Renal Proximal Tubule (AID 545; active = well fitted curve in the direction sought with a large enough effect; an effect the other way counts as inactive or inconclusive;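 also: 0% = DMSO only and -100% = 100 µM tamoxifen; nearly all actives have a fitted effect of over 40% in size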); details: renal proximal tubule cells viability, primary cells of rat origin; series mostly up to 91.7 µM
How it was run: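 Rat renal proximal tubule primary cells, 1000/well, exposed to compounds for 40 hr at 37 °C in complete medium; cellular ATP read by CellTiter-Glo luminescence. AC50 from concentration-response fitted with standard Hill equation.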

[19] = Cell Viability - Mesenchymal (AID 546; active = well fitted curve in the direction sought with a large enough effect; an effect the other way counts as inactive or inconclusive;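 also: cells exposed to compound for 40 hours before reading; 0% = DMSO only and -100% = 100 µM tamoxifen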); details: mesenchymal cells viability, qHTS; series mostly up to 91.7 µM
How it was run: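 AC50 values reflect the drop in intracellular ATP in a human kidney mesenchymal line derived from normal glomeruli. Treatment lasts 40 hr at 37 °C in complete medium, and the signal comes from CellTiter-Glo luminescence.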

Chain of Glucocorticoid receptor (Homo sapiens) (P04150 whole entry, looked up, the tested form may be a part): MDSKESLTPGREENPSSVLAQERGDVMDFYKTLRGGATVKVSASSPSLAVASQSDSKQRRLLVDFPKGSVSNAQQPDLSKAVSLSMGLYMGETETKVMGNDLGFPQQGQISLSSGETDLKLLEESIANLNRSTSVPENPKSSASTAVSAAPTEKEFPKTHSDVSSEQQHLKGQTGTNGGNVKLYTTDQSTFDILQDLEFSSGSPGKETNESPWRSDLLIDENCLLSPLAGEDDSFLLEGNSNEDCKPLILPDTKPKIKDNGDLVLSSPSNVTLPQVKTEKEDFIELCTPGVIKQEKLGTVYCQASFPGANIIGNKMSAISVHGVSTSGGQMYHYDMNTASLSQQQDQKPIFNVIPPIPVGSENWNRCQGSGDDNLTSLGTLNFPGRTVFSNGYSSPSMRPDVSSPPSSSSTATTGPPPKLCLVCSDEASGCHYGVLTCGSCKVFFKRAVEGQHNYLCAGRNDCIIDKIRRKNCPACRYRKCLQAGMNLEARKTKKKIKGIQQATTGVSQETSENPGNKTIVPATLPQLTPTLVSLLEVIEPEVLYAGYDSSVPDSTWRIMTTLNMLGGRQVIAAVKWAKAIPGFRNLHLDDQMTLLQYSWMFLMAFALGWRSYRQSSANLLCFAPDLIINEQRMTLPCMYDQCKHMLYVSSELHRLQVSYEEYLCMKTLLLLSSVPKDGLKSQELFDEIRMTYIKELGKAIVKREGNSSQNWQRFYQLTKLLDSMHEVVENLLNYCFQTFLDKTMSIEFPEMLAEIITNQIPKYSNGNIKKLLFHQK
Chain of Cytochrome P450 1A2 (Homo sapiens) (P05177 whole entry, looked up): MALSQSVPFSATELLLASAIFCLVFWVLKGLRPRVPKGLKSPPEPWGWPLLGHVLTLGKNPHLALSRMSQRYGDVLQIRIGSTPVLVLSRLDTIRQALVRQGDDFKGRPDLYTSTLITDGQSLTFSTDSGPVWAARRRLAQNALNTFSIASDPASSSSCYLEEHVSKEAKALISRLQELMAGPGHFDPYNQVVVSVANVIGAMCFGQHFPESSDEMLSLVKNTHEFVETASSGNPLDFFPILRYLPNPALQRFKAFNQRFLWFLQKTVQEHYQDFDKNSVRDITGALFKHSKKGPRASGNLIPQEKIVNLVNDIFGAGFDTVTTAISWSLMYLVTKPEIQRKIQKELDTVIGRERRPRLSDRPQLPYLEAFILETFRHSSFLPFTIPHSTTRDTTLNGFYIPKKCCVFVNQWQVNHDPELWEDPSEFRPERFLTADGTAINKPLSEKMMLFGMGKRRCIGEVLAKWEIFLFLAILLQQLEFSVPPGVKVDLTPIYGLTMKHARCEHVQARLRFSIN

Nc1nc2c(ncn2COCCO)c(=O)[nH]1
inactive: activity change, negative = inhibition ([1]; at 17.2 µM (top of the series)) 10.5% and -13.7% | activity change, negative = inhibition ([1]; at 38 µM (top of the series)) 1.53% | Potency [2] | activity change, negative = inhibition ([3]; at 17.2 µM (top of the series)) -0.796% and 22.4% | activity change, negative = inhibition ([3]; at 38 µM (top of the series)) 9.44% | outcome [4] | Potency [5] > 46 µM and > 20.6 µM | Potency [6] > 46 µM and > 20.6 µM

NS(=O)(=O)c1cc2c(cc1Cl)NC=NS2(=O)=O
inactive: activity change, negative = inhibition ([1]; at 17.2 µM (top of the series)) 10.4% and 2.47% | activity change, negative = inhibition ([1]; at 38 µM (top of the series)) -2.75% | Potency [7] > 92 µM | Potency [8] > 92 µM | Potency [9] > 92 µM | Potency [10] > 92 µM | Potency [11] > 92 µM | Potency [12] > 92 µM | activity change, negative = inhibition ([3]; at 17.2 µM (top of the series)) -2.56% and 9.37% | activity change, negative = inhibition ([3]; at 38 µM (top of the series)) 8.02% | outcome [4] | outcome [13] | Potency [14] | outcome [15] | Potency [16] | outcome [17] | outcome [18] | outcome [19]

Cc1[nH]c(=O)c(C#N)cc1-c1ccncc1
inactive: activity change, negative = inhibition ([1]; at 17.2 µM (top of the series)) 8.13% | activity change, negative = inhibition ([1]; at 38 µM (top of the series)) -0.284% | activity change, negative = inhibition ([3]; at 17.2 µM (top of the series)) -20.1% | activity change, negative = inhibition ([3]; at 38 µM (top of the series)) -0.614% | outcome [4]

C1COC(NC(C2CC2)C2CC2)=N1
inactive: activity change, negative = inhibition ([1]; at 17.2 µM (top of the series)) -19.2% and -1.91% | activity change, negative = inhibition ([1]; at 38 µM (top of the series)) -23.4% | Potency [2] | activity change, negative = inhibition ([3]; at 17.2 µM (top of the series)) -20.2% and 11.2% | activity change, negative = inhibition ([3]; at 38 µM (top of the series)) -2.75% | outcome [4]

NNCCc1ccccc1
active: Potency [2] 3.16 µM and 1 µM
inactive: activity change, negative = inhibition ([1]; at 17.2 µM (top of the series)) -1.06% | activity change, negative = inhibition ([1]; at 38 µM (top of the series)) 26% | activity change, negative = inhibition ([3]; at 17.2 µM (top of the series)) -10.8% | activity change, negative = inhibition ([3]; at 38 µM (top of the series)) -17.1% | outcome [4] | Potency [5] > 46 µM and > 20.6 µM | Potency [6] > 46 µM and > 20.6 µM

Cc1oncc1C(=O)Nc1ccc(C(F)(F)F)cc1
inactive: activity change, negative = inhibition ([1]; at 17.2 µM (top of the series)) -20.4% and 3.89% | activity change, negative = inhibition ([1]; at 38 µM (top of the series)) -1.93% | activity change, negative = inhibition ([3]; at 17.2 µM (top of the series)) 0.0794% and 7.99% | activity change, negative = inhibition ([3]; at 38 µM (top of the series)) -5.42% | outcome [4] | Potency [5] > 46 µM and > 20.6 µM | Potency [6] > 46 µM and > 20.6 µM
active: Potency [2] 631 nM and 63.1 nM

NC(=O)c1cnccn1
inactive: activity change, negative = inhibition ([1]; at 38 µM (top of the series)) 5.47% | Potency [2] | Potency [7] > 92 µM | Potency [8] > 92 µM | Potency [9] > 92 µM | Potency [10] > 92 µM | Potency [11] > 92 µM | Potency [12] > 92 µM | activity change, negative = inhibition ([3]; at 38 µM (top of the series)) 2.31% | outcome [4] | Potency [5] > 46 µM | Potency [6] > 46 µM | outcome [13] | Potency [14] | outcome [15] | Potency [16] | outcome [17] | outcome [18] | outcome [19]

CNC[C@H](O)c1cccc(O)c1
inactive: activity change, negative = inhibition ([1]; at 17.2 µM (top of the series)) -10.2% | activity change, negative = inhibition ([1]; at 38 µM (top of the series)) -17.9% | activity change, negative = inhibition ([3]; at 17.2 µM (top of the series)) -25.3% | activity change, negative = inhibition ([3]; at 38 µM (top of the series)) -0.528% | outcome [4]

Cc1ccc(N(CC2=NCCN2)c2cccc(O)c2)cc1
inactive: activity change, negative = inhibition ([1]; at 17.2 µM (top of the series)) 6.96% and 4.13% and 12.9% | activity change, negative = inhibition ([1]; at 38 µM (top of the series)) 18% | Potency [2] | activity change, negative = inhibition ([3]; at 17.2 µM (top of the series)) -19.1% and -11.9% and 3.66% | activity change, negative = inhibition ([3]; at 38 µM (top of the series)) -12.9% | outcome [4] | Potency [5] > 46 µM and > 20.6 µM | Potency [6] > 46 µM and > 20.6 µM

CC(C[N+](C)(C)C)OC(N)=O (configuration not stated)
inactive: activity change, negative = inhibition ([1]; at 17.2 µM (top of the series)) 1.75% | outcome [4] | Potency [5] > 20.6 µM

CCOC(=O)N1CCC(=C2c3ccc(Cl)cc3CCc3cccnc32)CC1
inactive: Potency [5] > 46 µM and > 20.6 µM | Potency [6] > 46 µM

Cc1ccccc1C(OCCN(C)C)c1ccccc1 (configuration not stated)
active: activity change, negative = inhibition ([3]; at 17.2 µM (top of the series)) -85.9%
inactive: activity change, negative = inhibition ([1]; at 17.2 µM (top of the series)) 14.6% | outcome [4] | Potency [5] > 20.6 µM

O=NN(CCCl)C(=O)NCCCl
inactive: activity change, negative = inhibition ([1]; at 38 µM (top of the series)) 3.21% | activity change, negative = inhibition ([3]; at 38 µM (top of the series)) -7.61% | Potency [5] > 46 µM | Potency [6] > 46 µM

CC(=O)Oc1ccccc1C(=O)O
inactive: activity change, negative = inhibition ([1]; at 38 µM (top of the series)) 8.53% | Potency [2] | Potency [7] > 92 µM | Potency [8] > 92 µM | Potency [9] > 92 µM | Potency [10] > 92 µM | Potency [11] > 92 µM | Potency [12] > 92 µM | activity change, negative = inhibition ([3]; at 38 µM (top of the series)) 2.25% | outcome [4] | Potency [5] > 46 µM | Potency [6] > 46 µM | outcome [13] | Potency [14] | outcome [15] | Potency [16] | outcome [17] | outcome [18] | outcome [19]
